Structures are written as SMILES.

The first test relates to Plasmodium falciparum. Put plainly: GSK_TCMDC: Inhibition of Plasmodium falciparum 3D7 in whole red blood cells, using parasite LDH activity as an index of growth. Test compounds present at 2uM. The test is classed as functional.
The Inhibition is the share of the control response that was lost under treatment. As for `Cc1cc(-c2ccc3occ(CCN)c3c2)cnc1N`, the Inhibition was 92%.

Take `Cc1nc(N)nc(N)c1CCCOc1ccccc1Br`: the Inhibition is on record as 97%.

Compound `CSc1cccc(NC(=O)Nc2ccc(I)c(OCCN(C)C)c2)c1` displayed an Inhibition of 97%.

`CC1(C)Cc2c(oc3ncn(CCn4cnc5oc6c(c5c4=N)CC(C)(C)SC6)c(=N)c23)CS1` returned an Inhibition of 98%.

Take `COc1ccc2nccc([C@@H](O)CN3CCC(NCc4cnc5c(c4)NC(=O)CS5)CC3)c2c1.O=C(O)C(=O)O`: the Inhibition is recorded as 87%.

`Br.Oc1ccc(CCNCCCCCCNCCc2ccc(Cl)c(Cl)c2)cc1O`: the Inhibition is recorded as 100%.

In turn, `O=C(Nc1ccc(OC(F)(F)F)cc1)NC1CCN(c2ccnc3ccccc23)CC1.O=C(O)C(F)(F)F` registered an Inhibition of 100%.

`O=S(=O)(c1c(Cl)cc(Cl)cc1Cl)N1CCCCC(c2ccc(F)c(F)c2)=N1`: the Inhibition is listed as 87%.

`CCNC(C)(C)CN(Cc1ccc(-c2ccc(C(F)(F)F)cc2)cc1)C(=O)Cn1c(CCc2cccc(F)c2F)nc(=O)c2ccccc21.O=C(O)C(O)C(O)C(=O)O`: the Inhibition is on record as 97%.

Take `Cc1cc(Nc2ccccc2)nc(NCCOc2ccccc2)n1.Cl`: the Inhibition came out at 100%.

For the compound `Cl.O=c1n(CC2CCCCC2)c2cc(Cl)cc(OCCNc3ccncc3)c2n1CC1CCCCC1`, the Inhibition was found to be 100%.

For `COc1cc(C)c(C(O)CNC(C)CCc2ccccc2)cc1C.Cl` (configuration not stated), the Inhibition came to 98%.

Compound `O=C(O)C(F)(F)F.c1ccc2[nH]c(-c3ccc(-c4ccc(CNC5CC5)cc4)s3)nc2c1` yielded an Inhibition of 91%.

As for `Cc1ccccc1C1CCN(C2CCC(NC(=O)c3ccc(-c4cc(C(F)(F)F)nn4C)s3)CC2)CC1` (configuration not stated), the Inhibition was found to be 98%.

`Cc1ccccc1N1CCN(c2ncc(C(=O)NC3CC3)cc2Cl)CC1.O=C(O)C(F)(F)F` displayed an Inhibition of 91%.

Regarding `CCC(C)(CC)C(=O)n1ncc2c3c(N)nc(N)nc3ccc21`, the Inhibition is 94%.

The compound `COc1ccc(S(=O)(=O)N(c2cc(Br)cc3c2OCC3)S(=O)(=O)c2ccc(OC)c(N3CCN(C)CC3)c2)cc1N1CCN(C)CC1` returned an Inhibition of 81%.

`Nc1ncnc2c1ncn2C(CO)Cc1ccc(O)cc1` (configuration not stated) gave an Inhibition of 93%.

In the case of `CCCCc1ccc2[nH]c(NC(=O)OC)nc2c1` [PARBENDAZOLE], the Inhibition turned out to be 98%.

On to `COc1ccc(C2CC(c3cccs3)=NN2C(=O)c2ccccc2)cc1OC` (configuration not stated), for which the Inhibition is given as 99%.

Take `Cc1ccc2[nH]c(-c3ccccc3N)cc2c1`: the Inhibition was 97%.

`CN1CCC(N(Cc2ccc(-c3ccc(Cl)cc3)cc2)C(=O)Cn2c(CCc3cccc(F)c3F)cc(=O)c3ccccc32)CC1.O=C(O)C(O)C(O)C(=O)O` had an Inhibition of 97%.

The compound `COc1cccc(CCc2cccc(CNC(C)=O)c2)c1` had an Inhibition of 88%.

As for `CN1CCN(Cc2ccc(-c3ccc4c(Nc5ccc(F)cc5Cl)ccnc4c3)o2)CC1`, the Inhibition was determined as 100%.

In turn, `O=C(c1cc(-c2cccs2)n[nH]1)N1CCN(S(=O)(=O)c2ccc(Cl)cc2)CC1` displayed an Inhibition of 96%.

In turn, `O=C(Nc1cccc(CN2CCN(Cc3ccc(O)cc3)CC2)c1)c1cc2ccccc2s1.O=C(O)C(F)(F)F` returned an Inhibition of 100%.

Take `C[C@@H]1CN(C(c2cccc(O)c2)c2cccc(C(=O)N(C)c3cccc(F)c3)c2)[C@@H](C)CN1C(c1cccc(O)c1)c1cccc(C(=O)N(C)c2cccc(F)c2)c1.Cl` (some centres not stated): the Inhibition turned out to be 91%.

Another test deals with Plasmodium falciparum. In words: GSK_TCMDC: Inhibition of Plasmodium falciparum Dd2 in whole red blood cells, using parasite LDH activity as an index of growth. Test compounds present at 2uM. The class given is functional.
Turning to `COc1ccc(CN2CCC(CN3CC4(OC3=O)c3ccccc3-c3ccccc34)C2)c(O)c1` (configuration not stated), the Inhibition came to 79%.

Take `COc1ccc(-c2cccc(NC(=O)c3cccc(F)c3)c2)cc1CN1CCCN(C)CC1.O=C(O)C(F)(F)F`: the Inhibition is 78%.

In turn, `O=C(Nc1cccc(-c2nn3ccccc3c2-c2ccnc(Nc3ccc(Cc4ccncc4)cc3)n2)c1)c1c(F)cccc1F` showed an Inhibition of 97%.

As for `O=C(O)C(F)(F)F.O=C1CCCN1CCCNCc1cccc(-c2ccc(-c3nc4ccccc4[nH]3)s2)c1`, the Inhibition was 0%.

As for `CCc1ccc(NC(=O)c2ccc(CN3CCCN(CC4CCCCC4)CC3)cc2)cc1.O=C(O)C(F)(F)F`, the Inhibition worked out at 48%.

`Clc1cccc(-c2nc(Nc3ccnc(-c4ccc(CN5CCOCC5)cc4)c3)c3ccccc3n2)c1` showed an Inhibition of 65%.

`O=[N+]([O-])c1ccc(N/C(=N\c2ccccc2Br)NC2CCCc3ccccc32)c(O)c1` (configuration not stated) showed an Inhibition of 89%.

In turn, `CS(=O)(=O)NCCCNCc1ccc(-c2ccc(-c3nc4cc(F)ccc4[nH]3)cc2)cc1.O=C(O)C(F)(F)F` registered an Inhibition of 97%.

As to `CCOC(=O)c1ccc(NC(=O)Nc2cccc(-c3ccc(-c4nc5cccc(C)c5[nH]4)s3)c2)cc1`, the Inhibition was determined as 99%.

The compound `CCN(CC)CCNC(=O)c1ccc(NC(=O)c2cc(-c3ccncc3)nc3ccccc23)cc1` came in with an Inhibition of 2%.

`Fc1ccccc1-c1cc(Nc2ccncc2)nc(-c2cccnc2)n1` displayed an Inhibition of 89%.

For `O=C(Nc1ccc(S(=O)(=O)N2CCCCC2)cc1)c1cc(-c2ccccc2O)n[nH]1`, the Inhibition is recorded as 81%.

Consider `COc1ccc(NC(=O)CCNc2cc(C)nc(NCc3cccc(C)c3)n2)cc1.O=C(O)C(F)(F)F`, for which the Inhibition came out at 25%.

For `Cc1cc(-c2ccc3occ(CCN)c3c2)cnc1N`, the Inhibition turned out to be 56%.

`Cc1nc(N)nc(N)c1CCCOc1ccccc1Br` showed an Inhibition of 5%.

With `CSc1cccc(NC(=O)Nc2ccc(I)c(OCCN(C)C)c2)c1`, the Inhibition is 19%.

In turn, `CC1(C)Cc2c(oc3ncn(CCn4cnc5oc6c(c5c4=N)CC(C)(C)SC6)c(=N)c23)CS1` gave an Inhibition of 93%.

Consider `COc1ccc2nccc([C@@H](O)CN3CCC(NCc4cnc5c(c4)NC(=O)CS5)CC3)c2c1.O=C(O)C(=O)O`, for which the Inhibition is 29%.

In turn, `Br.Oc1ccc(CCNCCCCCCNCCc2ccc(Cl)c(Cl)c2)cc1O` registered an Inhibition of 2%.

In turn, `O=C(Nc1ccc(OC(F)(F)F)cc1)NC1CCN(c2ccnc3ccccc23)CC1.O=C(O)C(F)(F)F` had an Inhibition of 40%.

`O=S(=O)(c1c(Cl)cc(Cl)cc1Cl)N1CCCCC(c2ccc(F)c(F)c2)=N1` displayed an Inhibition of 65%.

Consider `CCNC(C)(C)CN(Cc1ccc(-c2ccc(C(F)(F)F)cc2)cc1)C(=O)Cn1c(CCc2cccc(F)c2F)nc(=O)c2ccccc21.O=C(O)C(O)C(O)C(=O)O`, for which the Inhibition came to 70%.

`Cc1cc(Nc2ccccc2)nc(NCCOc2ccccc2)n1.Cl` returned an Inhibition of 48%.

In the case of `Cl.O=c1n(CC2CCCCC2)c2cc(Cl)cc(OCCNc3ccncc3)c2n1CC1CCCCC1`, the Inhibition was 64%.

As to `COc1cc(C)c(C(O)CNC(C)CCc2ccccc2)cc1C.Cl` (configuration not stated), the Inhibition came out at 98%.

For the compound `O=C(O)C(F)(F)F.c1ccc2[nH]c(-c3ccc(-c4ccc(CNC5CC5)cc4)s3)nc2c1`, the Inhibition is reported as 19%.

`Cc1ccccc1C1CCN(C2CCC(NC(=O)c3ccc(-c4cc(C(F)(F)F)nn4C)s3)CC2)CC1` (configuration not stated) returned an Inhibition of 68%.

Turning to `Cc1ccccc1N1CCN(c2ncc(C(=O)NC3CC3)cc2Cl)CC1.O=C(O)C(F)(F)F`, the Inhibition was determined as 96%.

`CCC(C)(CC)C(=O)n1ncc2c3c(N)nc(N)nc3ccc21` displayed an Inhibition of 6%.

Take `COc1ccc(S(=O)(=O)N(c2cc(Br)cc3c2OCC3)S(=O)(=O)c2ccc(OC)c(N3CCN(C)CC3)c2)cc1N1CCN(C)CC1`: the Inhibition worked out at 98%.

Compound `Nc1ncnc2c1ncn2C(CO)Cc1ccc(O)cc1` (configuration not stated) returned an Inhibition of 0%.

Take `CCCCc1ccc2[nH]c(NC(=O)OC)nc2c1` [PARBENDAZOLE]: the Inhibition was 1%.

For the compound `COc1ccc(C2CC(c3cccs3)=NN2C(=O)c2ccccc2)cc1OC` (configuration not stated), the Inhibition was 83%.

For the compound `Cc1ccc2[nH]c(-c3ccccc3N)cc2c1`, the Inhibition worked out at 8%.

As for `CN1CCC(N(Cc2ccc(-c3ccc(Cl)cc3)cc2)C(=O)Cn2c(CCc3cccc(F)c3F)cc(=O)c3ccccc32)CC1.O=C(O)C(O)C(O)C(=O)O`, the Inhibition was determined as 88%.

Compound `COc1cccc(CCc2cccc(CNC(C)=O)c2)c1` displayed an Inhibition of 0%.

Compound `CN1CCN(Cc2ccc(-c3ccc4c(Nc5ccc(F)cc5Cl)ccnc4c3)o2)CC1` had an Inhibition of 100%.

For the compound `O=C(c1cc(-c2cccs2)n[nH]1)N1CCN(S(=O)(=O)c2ccc(Cl)cc2)CC1`, the Inhibition is on record as 95%.

`O=C(Nc1cccc(CN2CCN(Cc3ccc(O)cc3)CC2)c1)c1cc2ccccc2s1.O=C(O)C(F)(F)F`: the Inhibition was found to be 26%.

Compound `C[C@@H]1CN(C(c2cccc(O)c2)c2cccc(C(=O)N(C)c3cccc(F)c3)c2)[C@@H](C)CN1C(c1cccc(O)c1)c1cccc(C(=O)N(C)c2cccc(F)c2)c1.Cl` (some centres not stated) had an Inhibition of 85%.

The values above are taken from ChEMBL document CHEMBL1157539, “Thousands of chemical starting points for antimalarial lead identification” (Nature, 2010).
